Reference: PMC4336329 (PLoS ONE, 2015)
In all, about 310,000 compounds went through this assay and about 14,000 (4.5%) showed an effect of 50% or more. The effect is printed as a negative number. What follows is part of a selection rich in strong results, with near analogues and random picks from the rest.

These molecules were tested against human ether-à-go-go-related gene (hERG) potassium channel (human, UniProt Q12809) (assay: primary screen, population patch clamp on CHO cells stably expressing hERG; higher = less effect of the substance).
Experimental: Briefly, Chinese hamster ovary (CHO) cells stably expressing the hERG channel were dislodged from tissue culture flasks and dispensed into PPC plates. […] During the recording, background leak currents were estimated by a 100 ms step to -80 mV from an initial holding potential of -70 mV and subtracted from the subsequent current measurement. The campaign was conducted in two phases using slight differences in recording protocol. In the first phase, the initial voltage pulse used a 100 ms step to -30 mV from a holding potential of -70 mV, a 2 s conditioning step to +25 mV, and a 2 s test step to -30 mV. During the second phase of the screen, the potential during the conditioning step was raised to +45 mV. In both phases of the campaign, a secondary voltage pulse was applied using the same parameters as the second phase initial pulse. The initial and secondary pulses were applied in the absence of compound, and upon application of 1 μM and 10 μM test concentrations. […]
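Further: peak tail current of the secondary pulse compared with the same well before compound.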

human ether-à-go-go-related gene (hERG) potassium channel, sequence (Q12809 whole entry, looked up): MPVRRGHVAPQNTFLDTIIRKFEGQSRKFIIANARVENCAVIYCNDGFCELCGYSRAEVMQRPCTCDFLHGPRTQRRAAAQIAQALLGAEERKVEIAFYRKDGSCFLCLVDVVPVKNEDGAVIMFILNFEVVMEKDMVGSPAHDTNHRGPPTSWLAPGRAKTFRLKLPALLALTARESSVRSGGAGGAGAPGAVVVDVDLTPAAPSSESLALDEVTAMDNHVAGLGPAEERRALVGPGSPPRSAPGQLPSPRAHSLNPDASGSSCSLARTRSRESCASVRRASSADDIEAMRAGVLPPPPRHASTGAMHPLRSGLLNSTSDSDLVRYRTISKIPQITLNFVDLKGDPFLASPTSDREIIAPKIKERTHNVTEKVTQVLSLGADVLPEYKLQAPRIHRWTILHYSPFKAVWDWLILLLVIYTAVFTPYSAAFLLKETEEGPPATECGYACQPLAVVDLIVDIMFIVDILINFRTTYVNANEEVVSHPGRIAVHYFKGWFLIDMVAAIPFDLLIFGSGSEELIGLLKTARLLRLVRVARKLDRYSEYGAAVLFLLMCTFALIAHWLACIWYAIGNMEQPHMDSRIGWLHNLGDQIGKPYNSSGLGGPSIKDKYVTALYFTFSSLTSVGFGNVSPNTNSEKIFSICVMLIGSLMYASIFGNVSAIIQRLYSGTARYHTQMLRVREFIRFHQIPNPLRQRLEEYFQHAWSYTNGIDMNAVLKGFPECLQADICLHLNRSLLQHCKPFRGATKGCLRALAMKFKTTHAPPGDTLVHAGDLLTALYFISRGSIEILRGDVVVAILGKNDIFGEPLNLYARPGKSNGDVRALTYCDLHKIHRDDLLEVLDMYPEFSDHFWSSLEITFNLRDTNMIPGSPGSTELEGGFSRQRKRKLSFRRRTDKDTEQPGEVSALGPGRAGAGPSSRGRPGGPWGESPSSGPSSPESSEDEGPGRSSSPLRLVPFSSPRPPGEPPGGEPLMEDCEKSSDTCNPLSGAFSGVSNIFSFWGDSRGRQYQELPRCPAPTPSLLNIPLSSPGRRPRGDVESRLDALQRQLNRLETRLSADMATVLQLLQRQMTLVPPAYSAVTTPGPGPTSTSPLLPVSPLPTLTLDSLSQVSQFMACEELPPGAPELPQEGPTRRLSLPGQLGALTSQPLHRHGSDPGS

Structure (SMILES)	hERG current change (%, negative = inhibition) at 10uM [%]
Cc1cc(-c2nn(-c3ccccc3F)cc2CNCCc2cnc[nH]2)c(C)s1	-53.6
O=C(NCc1ccco1)c1ccc(Br)c(S(=O)(=O)N2CCCCC2)c1	-53
CSc1ncccc1C(=O)Nc1ccc(C)cn1	0.536
CC(C)C(=O)N1CCN(c2ccc(NC(=O)c3ccc(Br)o3)cc2)CC1	-0.0806
CCOC(=O)c1c(NC(=O)CN2CCN(C(=O)c3ccco3)CC2)sc2c1CCCC2	-8.72
COC(=O)c1ccc(N2CCN(C)CC2)c(NC(=O)c2ccc(-c3ccc(Cl)cc3)o2)c1	7.11
C=CCN1C(=O)c2ccc(C(=O)N(C)CC(=O)Nc3ccc(Br)cc3C)cc2C1=O	-52.5
CN(Cc1cccnc1)Cc1cn[nH]c1-c1ccc(-c2ccccc2)cc1	-56.7
COc1ccc(-c2nn(-c3ccccc3C)cc2CNCCc2cnc[nH]2)cc1F	-70.6
CCOC(=O)C1CCCN(C(=O)C(=O)Nc2ccc3nc4n(c(=O)c3c2)CCCCC4)C1 (centres unmarked)	-1.21
COc1ccc(CCn2c(=N)c(S(=O)(=O)c3ccccc3)cc3c(=O)n4ccccc4nc32)cc1	10.9
CCOc1ccccc1OCCCOc1ccc(C)cc1Br	7.97
O=[N+]([O-])c1ccc(OCCOCCOc2ccc([N+](=O)[O-])cc2)cc1	-16.6
Cc1cc(/C=N/NC(=O)c2ccc(O)cc2)c(C)n1C1CC1	20.4
CCN(Cc1nc(-c2ccc(OC)c(OC)c2)no1)C(=O)c1ccc2c(c1)OCO2	5.32
O=C1CC(c2ccccc2)CC(O)=C1C=NCCN1CCN(C(=S)Nc2cccc(Cl)c2)CC1 (centres unmarked)	-39.4
COc1ccc(/C=C/C(=O)c2ccccc2O)cc1CN1CCOCC1	-17.7
Cc1ccc(Nc2nnc(SCc3ccccc3)s2)cc1	11.9
CCc1cc(=O)oc2cc(C)cc(OCC(=O)NCC3CCC(C(=O)O)CC3)c12 (centres unmarked)	4.34
COc1ccccc1NC(=O)N1CCN(c2ccc3nnc(-c4ccc(F)cc4)n3n2)CC1	-68.9
Cc1ccc(S(=O)(=O)N2CCN(C(=O)C3CCN(C(=O)c4ccc(F)cc4)CC3)CC2)c(C)c1	-55.7
COc1ccc(NC(=O)c2ccccc2C)cc1	14.9
O=C(NNS(=O)(=O)c1ccccc1[N+](=O)[O-])c1cc2ccccc2cc1O	-10.9
O=C(N/N=C/c1cn(-c2ccccc2)nc1-c1ccc2c(c1)OCCO2)c1ccncc1	15.2
CN(C)/C=N/c1nc2nccc(-c3ccc(F)cc3)n2n1	13.8
O=C(c1ccco1)N1CCN(C(=O)C2CC(c3ccccc3F)=NO2)CC1 (centres unmarked)	-18.3
Cn1c(=O)[nH]c(=O)c2c1nc(SCC(=O)O)n2Cc1ccccc1	-5.45

Structure (SMILES)	hERG current change (%, negative = inhibition) at 10uM [%]
CCOc1ccc(N2CC(C(=O)Nc3cc(Cl)ccc3-n3cncn3)CC2=O)cc1 (centres unmarked)	-64.2
CCn1c(SCc2cc(=O)[nH]c3ccccc23)nnc1C1CC1	8.48
Cc1cc(Cl)ccc1C(=O)C1CCCN(C(=O)c2cc(C(C)C)no2)C1 (centres unmarked)	-22.7
O=C(CN1CCN(C(=O)c2cccc(S(=O)(=O)N3CCCC3)c2)CC1)Nc1ccc(F)cc1	-61.7
COc1cc(OC)c(OC)cc1CN1CCCC(C(=O)N2CCCC2)C1.O=C(O)C(=O)O (centres unmarked)	17.4
CN(C)c1nc(OCCNC(=O)Nc2ccccc2)nc(N2CCCCC2)n1	0.123
COc1cc(CNCc2ccccc2)ccc1OCC(O)c1ccccc1.O=C(O)C(=O)O (centres unmarked)	-24.9
O=[N+]([O-])c1ccc(Sc2n[nH]c(-c3ccncc3)n2)nc1	14.4
CN(Cc1cccc(Cl)c1)C(=O)C1CCC(=O)N(C2CC2)C1 (centres unmarked)	1.31
COCCC(=O)N1CCC(Oc2ccc(C(=O)NCCCC3CCCC3)cc2)CC1	-37.3
Cc1ccc(C(=O)NCC(=O)O)o1	-5.14
COc1ccc(C)cc1-n1nnnc1SCc1cn2ccsc2n1	-28.7
Nc1nc(CN2CCN(c3ccccc3F)CC2)nc(N2CCCc3ccccc32)n1	-11.7
COc1ccc(OC)c(C2=CC(=O)C[C@H](c3ccc4c(c3)OCO4)C2)c1	-10.6
Cc1ccc(N2C(=O)C(CN3CCCC3)C2c2ccccc2)cc1 (centres unmarked)	-78.5
CC(C)(C)NC(=O)CN(c1cccc([N+](=O)[O-])c1)S(=O)(=O)c1ccccc1	-11.5
Cc1ccc(OCCNCc2ccccc2)c(C)c1.O=C(O)C(=O)O	-6.1
O=S(=O)(NCCc1csc(-c2ccccc2)n1)c1cccnc1	8.48
COc1ccc(-n2nnc3c(SCC(=O)Nc4ccc5c(c4)OCCO5)ncnc32)cc1	0.643
CCc1ccc(-c2nc3ccc(Br)cc3c(C(=O)O)c2C)s1	19.1
CC1CCN(C(=O)c2ccc3c(c2)NC(=O)/C(=C/c2ccccc2)S3)CC1	11
O=C(COc1ccccc1Cl)N1CCN(c2ccc(F)cc2)CC1	-6.04
O=C(Nc1nccs1)C(c1ccccc1)N1CCCC1 (centres unmarked)	-7.89
COc1ccc2[nH]c(C(=O)NCc3ccccc3)c(C)c2c1.Cl	7.03
COc1ccc(C2C(C#N)=C(N)OC3=C2C(=O)CC(C)(C)C3)cc1 (centres unmarked)	12.8
O=C(c1cc([N+](=O)[O-])ccc1N1CCN(S(=O)(=O)c2ccc(Cl)c(Cl)c2)CC1)N1CCOCC1	-52.4
